# Laboratory results from PubChem BioAssay (NCI).
# The panel holds about 83,000 compounds, 20% with a hit somewhere; the sample as a whole holds those more often.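 In brief: 96-well plates, 48 h treatment, single concentration, percent growth endpoint.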 A number with no mark means an inactive call. Activity calls are given as the source filed them. How the source made its calls: active means growth percent below 10; inactive means the rest.
# Tested on: SF-539 CNS
# Test: NCI-60 one-dose screen, 48 h (100 = growth as untreated, 0 = no growth, -100 = all killed)
# Details: 10 µM unless noted
row,SMILES,growth
1,CCOC(=O)[C@H](CSSc1ncnc2cc[nH]c12)NC(=O)[C@@H](C)c1ccc2cc(OC)ccc2c1,11.4%
2,CC(C)C[C@H](NC(=O)Cn1ccc(NCc2ccccc2)cc1=O)B(O)O,-29.4% (active)
3,COc1ccc(C(=O)c2cc(OC)c(OC)c(OC)c2)cc1/C=C/C(=O)c1ccc(O)cc1,0.251% (active)
4,Cc1cccc(NC(=O)c2sc3nc4c(cc3c2N)CCC4)c1C,1.33% (active)
5,COc1cc(-c2cc(/C=C3\CCCCC3=O)[nH]n2)cc(OC)c1OC,103%
6,COc1cccc(C2CC(=O)Nc3c2c(C)nn3-c2nc3ccccc3[nH]2)c1OC (centres undefined),99.7%
7,CCNC(=O)C1CCCN1C(=O)C(CCCN=C(N)N)NC(=O)C(CC(C)C)NC(=O)C(CC(C)C)NC(=O)C(Cc1ccc(O)cc1)NC(=O)C(CO)NC(=O)C(Cc1c[nH]c2ccccc12)NC(=O)C(Cc1cnc[nH]1)NC(=O)C1CCC(=O)N1 (centres undefined),96.1%
8,COc1ccc(-c2nc3sccn3c2-c2ccnc(NCCCNS(=O)(=O)c3ccc(F)cc3)n2)cc1,28.4%
9,CCCCCC(=O)OCc1ccccc1,98.8%
10,CN(C)c1nc(N)c(N=O)c(N)n1,110%
11,COc1ccc(Cn2cc(COc3cc(/C=C/C(=O)c4cc(OC)c(OC)c(OC)c4)ccc3OC)nn2)cc1,49.2%
12,CCOC(=O)C(Cc1ccccc1)n1c(O)c(C=Nc2ccc(C(=O)OCCN(CC)CC)cc2)sc1=O (centres undefined),86.5%
13,COc1cc(Cn2c(SCC(=O)Nc3ccc(Cl)cc3)nc3ccccc3c2=O)cc(OC)c1OC,-14% (active)
14,Cc1ccc(S(=O)(=O)NCCCNc2nccc(-c3c(-c4ccccc4)nc4sccn34)n2)cc1,82.5%
15,Cc1cc(-c2ccccc2)c(C)n1Cc1ccc(Cl)cc1,39.4%
16,CN(C)c1ccc(C2CC(c3ccccc3)=NN2/C=C2\SC(=O)NC2=O)cc1 (centres undefined),76%
17,C=C1C(=O)O[C@H]2[C@H]1CC/C(COC(=O)NCCc1ccc(OC)cc1)=C\CC[C@@]1(C)O[C@@H]21,26.6%
18,O=C(CCCn1c(=O)c2sc3ccccc3c2n2nnc(-c3ccccc3)c12)NCCc1cnc[nH]1,-82.8% (active)
19,O=C1c2ccccc2C(=O)c2c1oc1oc3c(c(=O)c21)c(=O)n(-c1ccccc1)c1ccccc31,-5.45% (active)
20,COc1ccc(Cn2c(SC)nc(=O)n(Cc3ccc(Cl)cc3)c2=O)cc1,106%

row,SMILES,growth
1,COc1cc(CNC(=O)CCSc2nc3ccccc3c(=O)n2Cc2cc(OC)c(OC)c(OC)c2)cc(OC)c1OC,25.4%
2,O=C(COc1ccccc1)N1N=C(c2ccc(Cl)cc2)CC1c1c[nH]c2ccccc12 (centres undefined),87.1%
3,CC(=O)n1cc([C@H]2CC[C@H](c3cn(C(C)=O)c4ccccc34)c3c2[nH]c2ccccc32)c2ccccc21,92.7%
4,CCN(CC)CCCC(C)N=c1cc(Nc2cc(=NC(C)CCCN(CC)CC)c3cc(OC)ccc3o2)oc2ccc(OC)cc12 (centres undefined),-90.2% (active)
5,CC1(C)OC2COC3(C(=O)O)OC(C)(C)OC3C2O1 (centres undefined),101%
6,Cc1ccc(Cn2c(-c3nonc3N)nc3ccccc32)cc1,80.4%
7,COc1cc2nc(N3CCC[C@@H](NC4=CC(=O)c5ccccc5C4=O)C3)nc(N)c2cc1OC,-99.9% (active)
8,O=C(Nc1ccc(Cl)cc1)c1cc(-c2ccc(F)cc2)c2sc(=O)[nH]c2n1,-4.01% (active)
9,Cc1cc(C)c(S(=O)(=O)N2CCN(c3cc4c(cc3F)c(=O)c(C(=O)O)cn4C3CC3)CC2)c(C)c1,46.5%
10,O=C(CCCn1c2c(sc3ccccc32)c(=O)n2nnc(-c3ccccc3)c12)NCCc1cnc[nH]1,-97.3% (active)
11,COc1ccc2c(c1)NC(=O)CN2c1nc(NC2CC2)nc2ccccc12,-15% (active)
12,C=C1C(=O)O[C@H]2[C@H](O)[C@@H](C)CCC/C(C)=C/CC[C@@]3(C)O[C@@H]3C[C@@H]12,84.2%
13,COc1ccc(/C=C/C(=O)c2cc(OC)c(OC)c(OC)c2)cc1OCc1cn(Cc2ccc(F)cc2)nn1,6.59% (active)
14,O=C(CCC(=O)OC1CCCC1)OC1CCCC1,87.8%
15,CCN(C(=O)c1cc2ncccc2[nH]1)[C@H]1CCC[C@@H](NCc2cccc(F)c2)C1,98.5%
16,CCCCCCCCCCCCCCCCC(Br)C(=O)O (centres undefined),86.4%
17,COc1cc2nc(Cl)nc(NCCO)c2cc1OC,96.1%
18,CCOC(=O)C1=C(CSC(=S)N(C2CCCCC2)C2CCCCC2)N(C)C(=O)NC1c1ccccc1 (centres undefined),71.6%
19,CC1=C(C#N)C(C)(C)C(C#N)=C(C)N1,99.3%

# Tested on: UACC-257 melanoma
# Test: as above
# Details: 10 µM
row,SMILES,growth
1,CCOC(=O)[C@H](CSSc1ncnc2cc[nH]c12)NC(=O)[C@@H](C)c1ccc2cc(OC)ccc2c1,28.2%
2,CC(C)C[C@H](NC(=O)Cn1ccc(NCc2ccccc2)cc1=O)B(O)O,-3% (active)
3,COc1ccc(C(=O)c2cc(OC)c(OC)c(OC)c2)cc1/C=C/C(=O)c1ccc(O)cc1,36%
4,Cc1cccc(NC(=O)c2sc3nc4c(cc3c2N)CCC4)c1C,54.8%
5,COc1cc(-c2cc(/C=C3\CCCCC3=O)[nH]n2)cc(OC)c1OC,95%
6,COc1cccc(C2CC(=O)Nc3c2c(C)nn3-c2nc3ccccc3[nH]2)c1OC (centres undefined),79.1%
7,CCNC(=O)C1CCCN1C(=O)C(CCCN=C(N)N)NC(=O)C(CC(C)C)NC(=O)C(CC(C)C)NC(=O)C(Cc1ccc(O)cc1)NC(=O)C(CO)NC(=O)C(Cc1c[nH]c2ccccc12)NC(=O)C(Cc1cnc[nH]1)NC(=O)C1CCC(=O)N1 (centres undefined),83.8%
8,COc1ccc(-c2nc3sccn3c2-c2ccnc(NCCCNS(=O)(=O)c3ccc(F)cc3)n2)cc1,26.1%
9,CCCCCC(=O)OCc1ccccc1,96.8%
10,COc1ccc(Cn2cc(COc3cc(/C=C/C(=O)c4cc(OC)c(OC)c(OC)c4)ccc3OC)nn2)cc1,96.1%
11,CCOC(=O)C(Cc1ccccc1)n1c(O)c(C=Nc2ccc(C(=O)OCCN(CC)CC)cc2)sc1=O (centres undefined),77.4%
12,COc1cc(Cn2c(SCC(=O)Nc3ccc(Cl)cc3)nc3ccccc3c2=O)cc(OC)c1OC,73.8%
13,Cc1ccc(S(=O)(=O)NCCCNc2nccc(-c3c(-c4ccccc4)nc4sccn34)n2)cc1,106%
14,Cc1cc(-c2ccccc2)c(C)n1Cc1ccc(Cl)cc1,48.4%
15,CN(C)c1ccc(C2CC(c3ccccc3)=NN2/C=C2\SC(=O)NC2=O)cc1 (centres undefined),115%
16,O=C(CCCn1c(=O)c2sc3ccccc3c2n2nnc(-c3ccccc3)c12)NCCc1cnc[nH]1,-44.4% (active)
17,O=C1c2ccccc2C(=O)c2c1oc1oc3c(c(=O)c21)c(=O)n(-c1ccccc1)c1ccccc31,101%
18,COc1ccc(Cn2c(SC)nc(=O)n(Cc3ccc(Cl)cc3)c2=O)cc1,102%

row,SMILES,growth
1,COc1cc(CNC(=O)CCSc2nc3ccccc3c(=O)n2Cc2cc(OC)c(OC)c(OC)c2)cc(OC)c1OC,59.1%
2,O=C(COc1ccccc1)N1N=C(c2ccc(Cl)cc2)CC1c1c[nH]c2ccccc12 (centres undefined),89.1%
3,CC(=O)n1cc([C@H]2CC[C@H](c3cn(C(C)=O)c4ccccc34)c3c2[nH]c2ccccc32)c2ccccc21,89.5%
4,CCN(CC)CCCC(C)N=c1cc(Nc2cc(=NC(C)CCCN(CC)CC)c3cc(OC)ccc3o2)oc2ccc(OC)cc12 (centres undefined),-79.1% (active)
5,Cc1ccc(Cn2c(-c3nonc3N)nc3ccccc32)cc1,89.6%
6,COc1cc2nc(N3CCC[C@@H](NC4=CC(=O)c5ccccc5C4=O)C3)nc(N)c2cc1OC,95.3%
7,O=C(Nc1ccc(Cl)cc1)c1cc(-c2ccc(F)cc2)c2sc(=O)[nH]c2n1,-8.82% (active)
8,Cc1cc(C)c(S(=O)(=O)N2CCN(c3cc4c(cc3F)c(=O)c(C(=O)O)cn4C3CC3)CC2)c(C)c1,86.9%
9,O=C(CCCn1c2c(sc3ccccc32)c(=O)n2nnc(-c3ccccc3)c12)NCCc1cnc[nH]1,-7.05% (active)
10,C=C1C(=O)O[C@H]2[C@H](O)[C@@H](C)CCC/C(C)=C/CC[C@@]3(C)O[C@@H]3C[C@@H]12,56.9%
11,COc1ccc(/C=C/C(=O)c2cc(OC)c(OC)c(OC)c2)cc1OCc1cn(Cc2ccc(F)cc2)nn1,98.3%
12,O=C(CCC(=O)OC1CCCC1)OC1CCCC1,85.4%
13,CCN(C(=O)c1cc2ncccc2[nH]1)[C@H]1CCC[C@@H](NCc2cccc(F)c2)C1,107%
14,CCCCCCCCCCCCCCCCC(Br)C(=O)O (centres undefined),110%
15,COc1cc2nc(Cl)nc(NCCO)c2cc1OC,98.6%
16,CCOC(=O)C1=C(CSC(=S)N(C2CCCCC2)C2CCCCC2)N(C)C(=O)NC1c1ccccc1 (centres undefined),61.4%
17,CC1=C(C#N)C(C)(C)C(C#N)=C(C)N1,103%
